Only some compounds are listed: those with a hit (about 0.26% of all), similar ones and a draw of the others.
Menin MLL FP TR = inhibitors of human menin-MLL interaction, mutant MLL peptide; O00255; Menin + Texas Red MLL mutant peptide, fluorescence polarization; Potency, µM (series often up to 61.6 µM), most hits filed as inhibitors; 270,000 compounds, 0.23% hits; AID 1768; active = well fitted inhibition curve with a large enough effect in the polarisation, with a control signal flat, not every such curve was filed as active; inconclusive = small, poorly fitted or top-dose-only effect, or effect the other way, or a change in a side signal; inactive = no such curve, though single readings can be large or run the other way; the % refers to the polarisation
Menin MLL FP FL = displaces fluorescein MLL peptide from human menin; Fluorescence polarization, fluorescein-MLL peptide displacement from menin; FP activity change, % at 61.4 µM; 290,000 tested, under 10 active; active = well fitted curve in the direction sought with a large enough effect in the polarisation, not every such curve was filed as active; inconclusive = small, poorly fitted or top-dose-only effect, or effect the other way, or a change in a side signal; inactive = no such curve, though single readings can be large or run the other way; the % refers to the polarisation
Lamin A splicing = LMNA splicing modulation; HeLa LMNA splicing GFP/RFP minigene ratio, 48 h; Potency, µM (highest dose often 46.1 µM), actives largely listed as inhibitors; 200,000 compounds, 0.01% hits; AID 1487; active = well fitted inhibition curve with a large enough effect in the signal ratio, with a control signal flat, not every such curve was filed as active; inconclusive = small, poorly fitted or top-dose-only effect, or effect the other way, or a change in a side signal; the % refers to the signal ratio
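S3 HeLa cells stably expressing lamin A-EGFP splicing minigene plus DsRed2, 600 cells/well, 48 h compound exposure at 37C. Laser-scanning cytometry; analysed as GFP (500-530 nm)/RFP (575-640 nm) total intensity ratio; 0.5% DMSO vehicle.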
MLL CXXC-DNA inh = MLL CXXC-DNA interaction inhibition; Q03164; MLL-CXXC / FITC-HOXA9 DNA fluorescence polarization; Potency, µM (top dose mostly 115 µM), actives largely listed as inhibitors; 290,000 compounds, 0.037% hits; active = well fitted inhibition curve with a large enough effect in the polarisation, with a control signal flat, not every such curve was filed as active; inconclusive = small, poorly fitted or top-dose-only effect, or effect the other way, or a change in a side signal; inactive = no such curve, though single readings can be large or run the other way; the % refers to the polarisation
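Steps: dispense CXXC domain solution (7 uM) → pin compounds or unlabeled HOX-A9 DNA control → 5 min ambient → add FLSN-HOX-A9 solution (50 nM) → spin → 30 min ambient → fluorescence polarization. Tris pH 7.5/NaCl/DTT/BSA buffer.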
Epigenetic reg = derepresses silenced GFP reporter in murine cells | AID 1865 | Potency, µM (titrated, usually from 53.9 µM), hits mostly activators | murine LDR cells, GFP reporter derepression, 30 h | 280,000 compounds, 0.2% hits; note: nearly all actives have a fitted effect of over 60% in size
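Derepression of a silenced CMV-GFP reporter in murine LDR cells is scored by enumerating GFP-positive cells with a laser-scanning microplate cytometer after 30 hours of treatment at 37 C.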
MLL CXXC FP-Fl = inhibitors of human MLL CXXC domain-DNA interaction; shares compounds with MLL CXXC-DNA inh; MLL CXXC-DNA binding, fluorescein FP; Potency, µM (doses to about 345 µM), actives largely listed as inhibitors; 200 compounds, 70% hits; note: nearly all actives have a fitted effect of over 80% in size
MLL CXXC FP-TR = inhibitors of human MLL CXXC domain-DNA interaction, Texas Red format. shares compounds with MLL CXXC-DNA inh. MLL CXXC-DNA binding, Texas Red fluorescence polarization. Potency, µM (doses to about 345 µM), hits mostly inhibitors. 200 compounds, 40% hits; note: nearly all actives have a fitted effect of over 75% in size
MLL CXXC HTRF = disrupts human MLL CXXC domain binding to DNA by HTRF | shares compounds with MLL CXXC-DNA inh | MLL CXXC-DNA binding, HTRF, biochemical | Potency, µM (highest dose often 172 µM), hits mostly inhibitors | 210 compounds, 30% hits | AID 624162; note: nearly all actives have a fitted effect of over 80% in size
Numbers stand for hits; i = inactive; ? = inconclusive; nt = not tested or not shown; ! = repeats disagree; [ ] = dose if it differs, or a comment. Unless noted, calls come from the whole dose curve; as a rule, active = well fitted curve in the direction sought with a large enough effect; inconclusive = small, poorly fitted or top-dose-only effect, or another doubt; inactive = no such curve, though single readings can be large; an effect the other way counts as inactive or inconclusive.

SMILES	Menin MLL FP TR	Menin MLL FP FL	Lamin A splicing	MLL CXXC-DNA inh	Epigenetic reg	MLL CXXC FP-Fl	MLL CXXC FP-TR	MLL CXXC HTRF
CC1(C)OC(=O)C(=Cc2ccc(-c3ccc(Cl)c(C(=O)O)c3)o2)C(=O)O1	i	i	i	28.2µM	i	15.9µM	56.5µM	38.5µM
COc1cc(C/C=C\c2ccccc2)c(OC)cc1O	?	i	nt	nt	i	nt	nt	nt
C=CCc1cccc(C2C(C)CCC3C(=O)N4C(Cc5c([nH]c6ccccc56)C4c4cc(OC)c(OC)c(OC)c4)C(=O)N32)c1 (stereo not drawn)	?	i[11.7 µM]	nt	nt	i[10.1 µM]	nt	nt	nt
COc1cc(-c2ccc(N=Nc3ccc4c(S(=O)(=O)O)cc(S(=O)(=O)O)c(N)c4c3O)c(OC)c2)ccc1N=Nc1ccc2c(S(=O)(=O)O)cc(S(=O)(=O)O)c(N)c2c1O	?	i	i	nt	i	nt	nt	nt
CCCCN1CCC[C@H]1CNC(=O)c1cc(C#N)c2ccccc2c1OC	i	i	nt	nt	nt	nt	nt	nt
O=C1NN(c2ccccc2)C(=O)/C1=C/c1ccc(-c2ccc(C(=O)O)cc2)o1	?	i	nt	31.6µM	nt	89.5µM	142µM	?
CC(C)OC(=O)CC(=O)c1sc2nc3c(cc2c1N)CN(C)CC3	i	?	i	12.6µM	i	44.8µM	?	?
O=C(NC1CCN(Cc2ccccc2)CC1)c1ccc(-n2c(=O)c(=O)[nH]c3ccccc32)cc1	nt	nt	nt	nt	i	nt	nt	nt
Cc1cc(C)c(C)c(S(=O)(=O)NCCC(=O)O)c1C	nt	nt	nt	nt	i	nt	nt	nt
O=C1c2c(O)ccc(O)c2C(=O)c2c(NCCNCCO)ccc(NCCNCCO)c21	?	?	?	?	12.6µM!	6.79µM	12.1µM	7.35µM
CCCCCCOc1ccc(C(=N)N(CCCC)CCCC)c2ccccc12	?	i	nt	?	nt	nt	nt	nt
CC(C)C1OC2(C)OC(=N)C1(C#N)C(C#N)(C#N)C2c1ccccc1 (stereo not drawn)	i	?	i	17.8µM	i	89.5µM	44.8µM	i
Cc1cc(-c2ccc(N=Nc3c(S(=O)(=O)O)cc4cc(S(=O)(=O)O)cc(N)c4c3O)c(C)c2)ccc1N=Nc1c(S(=O)(=O)O)cc2cc(S(=O)(=O)O)cc(N)c2c1O	?	?	nt	25.1µM	nt	5.65µM	7.11µM	1.53µM
CC1=NOC(=O)/C1=C\c1ccc(-c2ccc(Cl)c(C(=O)O)c2)o1	i	i	nt	?	i	20µM	89.5µM	48.5µM
CC(C)C(=O)Nc1c(-c2ccc(Cl)cc2)c(=O)c2ccccc2n1C	i	i	nt	?	nt	?	i	i
COc1cc(/C=C(\C#N)C(=O)Nc2ccc(C(=O)O)cc2)ccc1OC(=O)c1cccc(F)c1	i	?	nt	?	nt	i	i	i
CC(C)c1nnc(NC(=O)c2cc3cc(Br)ccc3oc2=O)s1	nt	i	nt	?	i	i	i	i
O=C1c2ccccc2C(=O)c2c(Nc3ccc(CCO)cc3)ccc(O)c21	?	i	?	i	i	nt	nt	nt

Compound activity deposited in PubChem by National Center for Advancing Translational Sciences (NCATS).
